Whole data set: some 8,300 sequences, median “log2 fold change of degron read counts, EGFP-low vs EGFP+ sorted cells (limma voom), compound-induced degradation” near -1.1, cut for the highest 2% near 3.2. The sample holds the highest values, similar sequences and a random draw of the others, so the mix is not that of the screen.
T1: CRBN, Q96SW2
T1 chain: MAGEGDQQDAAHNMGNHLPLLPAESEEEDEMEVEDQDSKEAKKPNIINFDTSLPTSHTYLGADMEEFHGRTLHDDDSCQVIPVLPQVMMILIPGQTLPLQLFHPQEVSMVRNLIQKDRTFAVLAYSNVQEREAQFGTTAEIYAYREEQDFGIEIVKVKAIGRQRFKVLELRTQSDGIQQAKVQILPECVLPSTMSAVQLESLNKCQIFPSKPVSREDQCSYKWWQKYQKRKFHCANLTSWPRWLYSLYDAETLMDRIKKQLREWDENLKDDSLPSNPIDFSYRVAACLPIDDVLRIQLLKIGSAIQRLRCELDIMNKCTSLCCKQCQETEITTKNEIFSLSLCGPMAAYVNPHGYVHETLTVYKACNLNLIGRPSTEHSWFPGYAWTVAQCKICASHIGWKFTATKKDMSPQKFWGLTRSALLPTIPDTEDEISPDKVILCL

B1: 46F_47W_49E_50Q_52G_53A_54N_55F_67L_, Q9UKT9 (peptide)
chain: FWCEQCGANFTQKGNLLRHIKL
B2: 46F_47Q_49N_50V_52G_53A_54V_55F_67L_, Q9UKT9 (peptide)
chain: FQCNVCGAVFTQKGNLLRHIKL
B3: 46F_47Y_49N_50V_52G_53A_54V_55F_67L_, Q9UKT9 (peptide)
chain: FYCNVCGAVFTQKGNLLRHIKL
B4: 46F_47I_49N_50V_52G_53A_54V_55F_67L_, Q9UKT9 (peptide)
chain: FICNVCGAVFTQKGNLLRHIKL
B5: 46F_47Y_49P_50V_52G_53A_54Q_55F_67L_, Q9UKT9 (peptide)
chain: FYCPVCGAQFTQKGNLLRHIKL
B6: 46F_47C_49P_50V_52G_53A_54Q_55F_67L_, Q9UKT9 (peptide)
chain: FCCPVCGAQFTQKGNLLRHIKL
B7: 46F_47W_49P_50V_52G_53A_54Q_55F_67L_, Q9UKT9 (peptide)
chain: FWCPVCGAQFTQKGNLLRHIKL
B8: 46F_47A_49P_50Q_52G_53A_54Q_55F_67L_, Q9UKT9 (peptide)
chain: FACPQCGAQFTQKGNLLRHIKL
B9: 46F_47S_49P_50V_52G_53A_54Q_55F_67L_, Q9UKT9 (peptide)
chain: FSCPVCGAQFTQKGNLLRHIKL
B10: 46F_47L_49P_50V_52G_53A_54Q_55F_67L_, Q9UKT9 (peptide)
chain: FLCPVCGAQFTQKGNLLRHIKL
B11: 46F_47F_49P_50V_52G_53A_54Q_55F_67L_, Q9UKT9 (peptide)
chain: FFCPVCGAQFTQKGNLLRHIKL
B12: 46F_47R_49P_50V_52G_53A_54Q_55F_67L_, Q9UKT9 (peptide)
chain: FRCPVCGAQFTQKGNLLRHIKL
B13: 46F_47V_49P_50V_52G_53A_54Q_55F_67L_, Q9UKT9 (peptide)
chain: FVCPVCGAQFTQKGNLLRHIKL
B14: 46F_47V_49P_50Q_52G_53A_54Q_55F_67L_, Q9UKT9 (peptide)
chain: FVCPQCGAQFTQKGNLLRHIKL
B15: 46F_47M_49P_50V_52G_53A_54Q_55F_67L_, Q9UKT9 (peptide)
chain: FMCPVCGAQFTQKGNLLRHIKL
B16: 46F_47W_49P_50Q_52G_53A_54Q_55F_67L_, Q9UKT9 (peptide)
chain: FWCPQCGAQFTQKGNLLRHIKL

Biological target: T1, CRBN, Q96SW2
Assay: log2 fold change of degron read counts, EGFP-low vs EGFP+ sorted cells (limma voom), compound-induced degradation; higher = more compound-induced degradation of the degron-EGFP fusion; degrons are variants of IKZF1/3 zinc finger 2; compound dose not given here
Settings: Jurkat, 18 h
[1] = compound: compound 19 (5-tert-butyl-thalidomide)
[2] = compound: compound 22 (5-morpholino-thalidomide)
[3] = compound: compound 33 (diphenyl IMiD analogue)
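Further: pooled lentiviral library of zinc finger degron-EGFP fusions in mCherry-positive Jurkat cells, FACS-sorted after compound exposure, with degron abundance counted by next-generation sequencing.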

Row | Sequence | log2 fold change of degron read counts [1] | log2 fold change of degron read counts [2] | log2 fold change of degron read counts [3] | log2 fold change of degron read counts (compound: thalidomide)
1 | B1 | 0.0998 | 2.8 | -0.0431 | -0.721
2 | B2 | -1.74 | 1.21 | 1.22 | 3.41
3 | B3 | -0.0367 | 1.2 | 0.445 | -1.56
4 | B4 | -2.28 | -1.69 | 0.455 | -0.566
5 | B5 | 2.88 | 3.65 | 2.38 | 1.69
6 | B6 | 2.69 | 2.25 | 2.84 | 2.3
7 | B7 | 2.98 | 3.92 | 2.63 | 2.09
8 | B8 | 0.495 | -1.5 | -0.396 | -1.08
9 | B9 | 2.24 | 2.08 | 1.65 | 1.45
10 | B10 | 0.29 | -0.0233 | 1.82 | 1.61
11 | B11 | 3.11 | 3.47 | 2.43 | 1.92
12 | B12 | -0.139 | 0.391 | 0.974 | 1.28
13 | B13 | -0.526 | 2.62 | 2.83 | 2.98
14 | B14 | -1.74 | 0.725 | 1.72 | 1.08
15 | B15 | -0.258 | 1.27 | 2.9 | 1.78
16 | B16 | 0.804 | 3.54 | 1.31 | 0.158

Reference: the supplement of paper PMC12645437, “Orthogonal IMiD-Degron Pairs Induce Selective Protein Degradation in Cells” (ACS Chemical Biology, 2025)
